KB-V1 cytotox – qHTS assay for MDR1-selective chemotherapeutics: Primary screen using the drug-selected MDR subline cells KB-V1; KB-V1 MDR cells viability, CellTiter-Glo, 72 h; Potency, µM (top dose mostly 46.1 µM), most hits filed as cytotoxic; actives 3.4% (n = 400,000); AID 1347076, 2019; note: nearly all actives have a fitted effect of over 60% in size
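Cells of the MDR subline KB-V1 are plated, dosed with compound at multiple concentrations, and incubated 72 h at 37 degrees C; CellTiter-Glo is then added and luminescence read after 10 min.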
TDP1 cell CPT – qHTS for Inhibitors of human tyrosyl-DNA phosphodiesterase 1 (TDP1): qHTS in cells in presence of CPT; chicken DT40 Tdp1-/-;hTDP1 cells + 20 nM CPT, ATP luminescence, 48 h; Potency, µM (top dose mostly 46.2 µM), inactives show at the top dose activity change, negative = growth inhibition, hits mostly inhibitors; actives 12% (n = 420,000); note: nearly all actives have a fitted effect of over 55% in size
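Cell growth measured by CellTiter-Glo luminescence after a minimum 48 h, 37 C compound exposure with 20 nM CPT in Tdp1-knockout DT40 cells stably expressing hTDP1, seeded 400/well; qHTS titration format.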
KB-3-1 cytotox – qHTS assay for MDR1-selective chemotherapeutics: Primary screen using the parental adenocarcinoma cell KB-3-1. KB-3-1 viability, CellTiter-Glo ATP luminescence, 72 h. actives 1.4% (n = 400,000). Potency, µM (doses to about 46.1 µM), hits mostly cytotoxic. AID 1347075, 2019; note: nearly all actives have a fitted effect of over 60% in size
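Here the drug-naive KB-3-1 line serves as comparator for MDR sub-line selectivity; cells received compound titrations, 72 h at 37 °C, then CellTiter-Glo readout.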
DT40 TDP1 no CPT – qHTS for Inhibitors of human tyrosyl-DNA phosphodiesterase 1 (TDP1): qHTS in cells in absence of CPT; AID 686978, 2013; DT40 Tdp1-/- hTDP1 cells, no CPT, ATP luminescence, 48 h; Potency, µM (top dose mostly 46.2 µM), without a hit: top-dose activity change, negative = growth inhibition, most hits filed as inhibitors; actives 15% (n = 420,000); note: nearly all actives have a fitted effect of over 55% in size
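No-CPT arm: Tdp1-/-;hTDP1 DT40 cells (400/well) plus compounds, incubated ≥48 hr at 37 °C. Readout CellTiter-Glo luminescence.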
HT1080-NT tox – qHTS for induction of synthetic lethality in tumor cells producing 2HG: qHTS for the HT-1080-NT fibrosarcoma cell line. Potency, µM (series often up to 46.1 µM), for inactives: top-dose activity, negative = less viability, actives largely listed as cytotoxic. AID 686970, 2013. actives 1.6% (n = 360,000). HT-1080-NT fibrosarcoma viability, CellTiter-Glo ATP luminescence, 48 h;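 note: NT is the 2HG producing partner of a matched IDH1 knockdown line; 0% = DMSO-treated cells and -100% = media-only wells without cells; nearly all actives have a fitted effect of over 55% in size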
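Compounds were tested in concentration-response format on HT-1080-NT cells for 48 hours at 37 degrees C. Cell viability came from CellTiter-Glo luminescence; curves were classified by r2, response magnitude and activity.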
HT1080 IDH1KD tx – qHTS for induction of synthetic lethality in tumor cells producing 2HG: qHTS for the HT-1080-IDH1KD cell line; HT-1080 IDH1 knockdown viability, ATP luminescence, 48 h; Potency, µM (doses to about 46.1 µM), for the others: at the highest dose activity, negative = toxicity, hits mostly cytotoxic; actives 2% (n = 360,000); AID 686971, 2013;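 note: 0% = DMSO wells and -100% = cell-free medium wells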
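HT-1080-IDH1KD cells (IDH1 knocked down), 750/well in RPMI with 5% FBS, treated with compound 48 h at 37 degrees C. Viability by CellTiter-Glo luminescence, normalised to DMSO and no-cell wells; concentration-response curves classed.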
* hit, by the source's call; i = inactive; ? = inconclusive; · = no result shown; ! = repeats disagree. This is a sample that favours compounds with a hit; in the whole collection about 19% have one here. Calls come from the whole dose curve; as a rule, active = well fitted curve in the direction sought with a large enough effect; inconclusive = small, poorly fitted or top-dose-only effect, or another doubt; inactive = no such curve, though single readings can be large; an effect the other way counts as inactive or inconclusive. Unless noted, % is set by controls: 0 for no effect and ±100 for the full control effect; potency is the fitted concentration of half-maximal effect.

SMILES	KB-V1 cytotox	TDP1 cell CPT	KB-3-1 cytotox	DT40 TDP1 no CPT	HT1080-NT tox	HT1080 IDH1KD tx
O=C(CSc1nc(=O)n(CCCN2CCOCC2)c2c1CCC2)Nc1ccccc1F	i	21%	i	-7%	-1%	-6%
Cc1cc(C(=O)N2CCCC(C)(C(=O)NS(=O)(=O)C3CC3)C2)n(C(C)(C)C)n1 (stereo unspecified)	i	8.2µM*	i	5.2µM*	23%	?
Cc1nc(C(C)N(C)Cc2nc(-c3ccc4c(c3)OCO4)no2)c(C)s1 (stereo unspecified)	i	23µM*	i	?	-2%	-6%
O=C(CSC1=NCCS1)NCc1ccco1	i	13µM*	i	12µM*	3%	0%
Cc1ccc(S(=O)(=O)N2C[C@H]3N(C(=O)OC(C)C)N(C(=O)OC(C)C)C[C@H](OC(=O)NCC4CCCCC4)[C@@]3(O)C2)cc1	?	21µM*	?	26µM*	21µM*	?
OC(CNc1nc(C(F)(F)F)nc2ccccc12)c1ccccc1 (stereo unspecified)	12µM*	?	?	?	?	?
CCOc1ccc(CNC(=O)c2cccn2-c2nnc(N3CCCCC3)s2)cc1OC	i	26µM*	i	16µM*	·	·
CCc1ccc2oc(-c3cccc(NC(=O)c4ccc(-c5cccc([N+](=O)[O-])c5)o4)c3)nc2c1	i	·	i	·	·	·
Cc1ccc(C(=O)Nc2ccc(-c3cn4cccnc4n3)cc2)cc1C	i	?	?	?	·	·
Cc1ccc(OCc2nc3ccccc3n2C(C)C(=O)Nc2c(C)cccc2C)cc1 (stereo unspecified)	?	?	i	18µM*	?	?
CC(C)(C)C(=O)Nc1ccc(N2CCN(C(=O)c3cccs3)CC2)cc1	i	-7%	i	-23%	5%	3%
S=c1[nH]nc(-c2cc(-c3ccsc3)n[nH]2)n1-c1cccc2ccccc12	i	?	i	29µM*	-10%	-13%
O=S(=O)(c1ccccc1)N1CCC2(CCCN(c3ccccc3)C2)CC1	·	6%	·	?	·	·
C=CCc1cccc(/C=N/NC(=O)c2ccccc2OC)c1O	i	?	i	?	?	16µM*
CC(C)C(NC(=O)C(C)N1C(=O)c2ccccc2C1=O)c1ccccc1 (stereo unspecified)	i	14%	i	-5%	15%	10%
Cc1ccc(C(=O)Nc2ccc3nccnc3c2)cc1	?	?	i	16µM*	-3%	1%
O=C(C[n+]1c2ccccc2cc2ccccc21)c1ccc(F)cc1	i	?	?	10µM*	·	·
Cc1ccc(Sc2ccc(CO)cc2[N+](=O)[O-])cc1	i	13%	?	?	-24%	?
CCOC(=O)c1ccc(N2C(=O)c3n[nH]c(C)c3C2c2ccccc2)cc1 (stereo unspecified)	13µM*	-16%	i	-24%	-12%	-2%
CCOc1cc(/C=N/NC(=O)C(C)Sc2ccccn2)ccc1O (stereo unspecified)	i	6%	?	?	13%	5%
CCOC(=O)C1(Cc2cccc(OC)c2)CCN(Cc2ccccc2)CC1	?	?	i	?	-19%	-17%
COc1ccc(-c2cc(-c3nnc(COC(=O)c4ccncc4)o3)c3ccccc3n2)cc1OC	i	-28%	i	9.2µM*	5%	7%
O=C(O)C1CCC1C(=O)Nc1nc(-c2ccc(Cl)s2)cs1 (stereo unspecified)	i	-11%	i	-6%	7%	10%
COc1ccc(NC(=O)C(=O)NCCN2CCN(C(=O)c3ccc(C(C)(C)C)cc3)CC2)cc1	i	16µM*	i	16µM*	11%	-17%
COc1cnc(-c2ccccn2)nc1Sc1ccccc1	i	1.5µM*	i	1µM*	?	-18%
SMILES	KB-V1 cytotox	TDP1 cell CPT	KB-3-1 cytotox	DT40 TDP1 no CPT	HT1080-NT tox	HT1080 IDH1KD tx
C/C(=N\NC(=O)CSCc1cccc(Br)c1)c1ccc([N+](=O)[O-])cc1	i	-12%	i	-12%	-25%	-2%
Cn1c(/C=C/c2ccc(Cl)cc2Cl)c([N+](=O)[O-])c(=O)n(C)c1=O	?	8.2µM*	7.3µM*	5.2µM*	-19%	-18%
CC(C)n1c(SCC(=O)Nc2ccccc2N2CCOCC2)nc2c1c(=O)n(C)c(=O)n2C	i	-8%	i	?	-8%	-2%
Cc1ccccc1Cn1c2ccccc2c2cnn(CC(=O)NCc3cccc(Cl)c3)c(=O)c21	i	15µM*	i	-103%	·	·
CCOC(=O)C1CCCN(C(=O)c2cccc(OC(F)(F)F)c2)CC1 (stereo unspecified)	i	?	i	-14%	0%	1%
O=C(CCS(=O)(=O)c1ccccc1)N(CCCN1CCOCC1)c1nc2ccc(F)cc2s1	?	2.6µM*	?	3.7µM*	?	?
COc1cc(N(C)C)c(OC)cc1/C=C/c1ccnc2ccccc12	i	10µM*	i	10µM*	·	·
COc1cc(C2c3c(-c4ccc(C)cc4)n[nH]c3C(=O)N2c2ccc(F)cc2)ccc1O (stereo unspecified)	i	?	i	?	·	·
CC[C@H](C)Cc1cn([C@@H](CCCN=C(NC(=O)OC(C)(C)C)NC(=O)OC(C)(C)C)C(=O)NCCCCCCCCCCC(=O)N2CCN(C(=O)OC(C)(C)C)CC2)nn1	i	9.2µM*	?	7.3µM*	?	?
COc1ccc(CCn2c(N)c(C(=O)NCc3ccco3)c3nc4ccccc4nc32)cc1	6.5µM*	12µM*	7.3µM*	13µM*	?	?
COc1cccc(-c2nc(NC(C)(C)C)c3ccccc3n2)c1O	23µM*	?	?	21µM*	?	?
O=S(=O)(Nc1nc2ccccc2nc1Cl)c1ccc(Br)cc1	i	?	i	?	-16%	-4%
CCOC(=O)C1=CN(Cc2cccc(F)c2)S(=O)(=O)N(C)C1c1ccc2ccccc2c1 (stereo unspecified)	i	-55%	i	?	3%	7%
CC(Sc1nc(-c2ccccc2)cc(C(F)(F)F)n1)C(=O)NCCN1CCOCC1 (stereo unspecified)	?	2%	i	-14%	1%	5%
Cc1cc(C)n(-c2ccc(C(=O)OCC(=O)Nc3ccc(S(N)(=O)=O)cc3)cc2)n1	i	?	i	-12%	-5%	0%
NC(=O)CC(NC(=O)c1ccc(Br)cc1)c1ccc(N2CCN(c3ccccc3)CC2)c([N+](=O)[O-])c1 (stereo unspecified)	i	?	i	?	5%	0%
